From PubChem BioAssay (NCI)
The panel holds about 79,000 compounds, 15% with a hit somewhere; the sample as a whole holds those more often. Unmarked numbers belong to inactive results. The source made the active and inactive calls. Rule as the data show it: active = growth inhibition above about 70%; inactive = the rest.

Assay: NCI Yeast Anticancer Drug Screen. Data for the wt2 strain (AID 169);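 also: 0% = growth of vehicle-treated yeast cultures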
Settings: S. cerevisiae wt2 strain growth inhibition, active compounds read high
Description: Growth inhibition of yeast strains with defined genetic alterations is measured as a screen for potential anti-cancer activity. Selected strains with alterations in DNA damage repair or cell cycle control were exposed to compounds and growth inhibition was measured relative to vehicle treated controls. The strain used in this assay is wt2

Row | SMILES | growth inhibition (at 1.2 µM) [%] | growth inhibition (at 3.7 µM) [%] | growth inhibition (at 11.0 µM) [%] | growth inhibition (at 33.0 µM) | growth inhibition (at 100.0 µM)
1 | O=S(=O)(c1cccc(C(F)(F)F)c1)N1c2ccccc2-n2cccc2C1c1cccnc1 (stereo not given) | -23 | -41 | 60 | 93% (active) | 91% (active)
2 | CC(C)OP(=O)(OC(C)C)C(=NCCO)NNc1ccc([N+](=O)[O-])cc1 | 1 | -3 | 8 | 26% | 50%
3 | O=C1C=C(NCCc2cc(Br)c(O)c(Br)c2)C(=O)c2ncccc21 | 13 | 15 | 26 | 67% | 91% (active)
4 | CCOP(=O)(OCC)/C(C#N)=C/c1ccc(-c2ccc(F)cc2F)o1 | -2 | 0 | -1 | 1% | 1%
5 | CCOC(=S)SSSC(=S)OCC | -1 | 0 | 33 | 95% (active) | 99% (active)
6 | Fc1ccc(Nc2ccc3ccccc3c2)cc1 | -1 | 8 | -1 | 44% | 91% (active)
7 | O=C(CCSC1=NCCCN1)c1ccc(F)cc1 | -12 | -13 | -5 | 34% | 99% (active)
8 | O=C1C2=C(c3ccccc31)C(c1ccccc1)N1C(=O)CSC1=N2 (stereo not given) | 2 | 7 | 28 | 44% | 82% (active)
